Drawing on ChEMBL document CHEMBL1157539, “Thousands of chemical starting points for antimalarial lead identification” (Nature, 2010), this text covers Inhibition for 40 molecules.

SMILES strings stand for the structures.

The subject of the experiment is Plasmodium falciparum. Kind of experiment: GSK_TCMDC: Inhibition of Plasmodium falciparum 3D7 in whole red blood cells, using parasite LDH activity as an index of growth. Test compounds present at 2uM. It is filed as functional.
In turn, `O=C(Nc1cccc(CN2CCCN(Cc3ccccc3)CC2)c1)c1cc2ccccc2s1.O=C(O)C(F)(F)F` returned an Inhibition of 87%. Turning to `CCCCCn1c(Sc2ccc(C#N)c([N+](=O)[O-])c2)nnc1-c1cccc(Cl)c1`, the Inhibition was 95%.

As to `Cl.N#Cc1ccc2c(c1)CN(CCC1CCC(NC(=O)c3cc4cnccc4[nH]3)CC1)CC2` (stereo not given), the Inhibition turned out to be 97%. In turn, `O=C(Cn1c(SCc2cccc(F)c2F)cc(=O)c2ccccc21)N(CCCn1ccnc1)Cc1ccc(-c2ccc(C(F)(F)F)cc2)cc1` registered an Inhibition of 99%.

As to `CCCCCN(C(=O)Nc1cc(C(F)(F)F)cc(C(F)(F)F)c1)C(C)c1nc2ccccc2c(=O)n1CC` (stereo not given), the Inhibition turned out to be 100%. In turn, `CCN(CC)CCCC(C)N/C(=N\c1ccccc1Br)Nc1ccc(C#N)cc1O` (stereo not given) yielded an Inhibition of 89%. Consider `Br.CC1(C)NC(N)=NC(=N)N1OCCCCCCOc1ccc(Cl)c2ccccc12`, for which the Inhibition is 91%.

`COc1ccc(CNCc2ccc(-c3ccc(-c4nc5cccc(C)c5[nH]4)cc3)cc2)cc1.O=C(O)C(F)(F)F` returned an Inhibition of 100%. Regarding `CCCc1nc2c(N3CCCN(C(=O)NC4CCCCC4)CC3)cccc2n1Cc1ccccn1`, the Inhibition is listed as 89%. Turning to `c1cncc(-c2cc(N3CCCCC3)nc(-c3ccncc3)n2)c1`, the Inhibition is given as 99%. In the case of `O=C(NC1CCN(Cc2ccccc2O)C1)c1ccc(Cl)c(Cl)c1.O=C(O)C(F)(F)F` (stereo not given) it was 92%; in that of `CC(=O)Nc1ccc(CN2CCN(C(c3ccc(F)cc3)c3ccc(F)cc3)CC2)cc1`, 93%. In turn, `CCCCC1=CC2C(=O)C(C(=O)OC)=CN=C2C=C1OCc1ccccc1` (stereo not given) yielded an Inhibition of 99%. `Cc1cccc2nc(-c3cccc(-c4cccc(C(=O)N5CCCCC5CN5CCC(O)C5)c4)c3)[nH]c12` (stereo not given): the Inhibition was 89%.

As to `C=C[C@H]1CN(CCCCCCC)CC[C@H]1C[C@@H](Cc1ccnc2ccc(OC)cc12)OC(=O)[C@](OC)(c1ccccc1)C(F)(F)F`, the Inhibition worked out at 96%.

With `Cc1cc(N2CCCCC2)nc2ccc(NC(=O)c3cncc(Br)c3)cc12`, the Inhibition is given as 100%. Molecule `COc1ccc2c(c1)S(=O)(=O)N=C(N1CCCC1c1ccc(Cl)c(Cl)c1)N2C.O=C(O)C(F)(F)F` (stereo not given) had an Inhibition of 89%.

`COc1cc2c(C3CCN(CC4CCN(C(=O)/C=C/c5ccc(Cl)c(Cl)c5)CC4)CC3)c[nH]c2cn1` gave an Inhibition of 100%. `O=C(Nc1cccc(-c2ccc(CN3CCCC3)cc2)c1)c1ccc(Cl)cc1.O=C(O)C(F)(F)F` showed an Inhibition of 100%. In turn, `CC(C)c1ccc(NC(=O)c2ccc(CN3CCCN(CC4CCCCC4)CC3)cc2)cc1.O=C(O)C(F)(F)F` registered an Inhibition of 90%. `CC(=O)Nc1cccc(C(=O)Nc2cccc(-c3cccc(-c4nc5ccccc5[nH]4)c3)c2)c1` yielded an Inhibition of 100%. Consider `CCCCc1ccc(C(=O)NC2CCN(C[C@H](O)c3ccnc4ccc(OC)cc34)CC2)cc1`, for which the Inhibition is 91%.

Regarding `COc1ccc2ncc(F)c(CCN3C[C@H](CNCc4cc(F)c5c(c4)NC(=O)CO5)[C@H](O)C3)c2n1.Cl`, the Inhibition came to 94%. In turn, `Clc1ccccc1/C=C/c1cncnc1Nc1ccc2[nH]c(Cc3ccccc3)nc2c1` yielded an Inhibition of 96%. Turning to `OCC(c1ccccc1)n1c(COc2ccc(Cl)cc2)nc2c(OCCCN3CCCCC3)cccc21` (stereo not given), the Inhibition is on record as 90%. With `O=C(O)C(F)(F)F.O=C1CCCN1CCCNCc1cccc(-c2cccc(-c3nc4cc(C(F)(F)F)ccc4[nH]3)c2)c1`, the Inhibition is given as 100%. Molecule `Cl.O=c1cc(NCCCNCc2ccc(Cl)c(Cl)c2)[nH]c2ccc(Cl)cc12` came in with an Inhibition of 100%. Under `CCCOc1cccc(C(=O)N[C@@H](Cc2ccccc2)[C@H](O)CNCc2ccccc2OC)c1` stands 95%; under `COc1cccc(C(NC(=O)c2ccccc2)c2ccc3cccnc3c2O)c1` (stereo not given), 89%. For `COc1ccc(COc2cc(NCCCN)nc3ccccc23)cc1`, the Inhibition was 100%. Consider `CC[C@H](C)CNC(=O)c1cncc(-c2cccc(CN(C)C3CCN(C)CC3)c2)c1.O=C(O)C(F)(F)F`, for which the Inhibition is recorded as 100%. Under `O=c1ccc(CNc2nc(NCCc3ccccc3)nc3cc(Cl)ccc23)c[nH]1` stands 95%; under `COc1cccc(-c2ccc3ccnc(N)c3c2)c1.O=C(O)C(F)(F)F`, 100%; under `Cl.O=C(O[C@H]1CN[C@H](C#Cc2cc3ncnc(Nc4ccc5c(ccn5S(=O)(=O)c5cccs5)c4)c3s2)C1)N1CCOCC1`, 85%. Consider `O=C(CC(=O)C(F)(F)F)c1ccccc1[N+](=O)[O-]`, for which the Inhibition stood at 97%. Regarding `Cc1ccc2c(=O)cc(CCc3cccc(F)c3F)n(CC(=O)N(Cc3ccc(-c4ccc(C(F)(F)F)cc4)cc3)C3CCN(C(C)C)CC3)c2n1.O=C(O)C(O)C(O)C(=O)O`, the Inhibition is recorded as 100%.

Turning to `O=C(NCc1ccco1)c1ccc(S(=O)(=O)c2ccc(Cl)cc2)cc1`, the Inhibition is reported as 97%. `COc1cccc(-c2ccc3c(-c4ccc(F)cc4)cnc(N)c3c2)c1.O=CO` yielded an Inhibition of 100%.

As to `COc1ccc2c(=NN=Cc3ccccc3Cl)cc(C)[nH]c2c1`, the Inhibition came to 100%. `COc1cccc(NC(=O)Nc2ccc(C)c(-c3ccc(C(=O)Nc4ccncc4)cc3)c2)c1`: the Inhibition was determined as 99%.
